High-throughput results deposited in PubChem by National Center for Advancing Translational Sciences (NCATS).
D1 ag = Allosteric Agonists of the Human D1 Dopamine Receptor: qHTS; HEK293 T-REx D1 cells, calcium flux, agonist mode; activation, % at 2 µM; actives 1% (n = 360,000)
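Agonism was scored from calcium flux recorded over 180 s (1 read/s) after pintool compound addition, following a 10-cycle baseline. Cells were inducible force-coupled HEK293 TREx D1, plated overnight at 30 C and loaded with no-wash calcium dye.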
TRHR ag = qHTS for Small Molecule Agonists and Allosteric Enhancers of Human TRH Receptor: Primary Screen for Agonists | actives 0.18% (n = 360,000) | TRHR cells, calcium flux fluo-8, FDSS agonist mode | Thyrotropin-releasing hormone receptor (Homo sapiens), P34981 | activation, % at 2 µM
Target sequence (P34981 whole entry, looked up): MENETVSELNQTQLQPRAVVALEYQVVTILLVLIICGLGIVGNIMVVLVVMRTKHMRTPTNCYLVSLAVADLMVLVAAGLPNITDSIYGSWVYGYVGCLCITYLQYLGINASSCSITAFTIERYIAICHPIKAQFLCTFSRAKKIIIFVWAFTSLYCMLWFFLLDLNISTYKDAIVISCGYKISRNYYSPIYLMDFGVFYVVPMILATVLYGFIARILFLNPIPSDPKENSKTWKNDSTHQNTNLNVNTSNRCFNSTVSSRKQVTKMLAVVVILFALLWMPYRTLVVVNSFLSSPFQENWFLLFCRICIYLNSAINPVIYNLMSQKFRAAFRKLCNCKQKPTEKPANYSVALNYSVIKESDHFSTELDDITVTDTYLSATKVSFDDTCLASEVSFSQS
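Fluo-8-loaded TRHR cells; 10 s baseline, compound added, kinetic Ca2+ fluorescence read 1/s, agonist mode.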
TRHR PAM = qHTS for Small Molecule Agonists and Allosteric Enhancers of Human TRH Receptor: Primary Screen for Enhancers; AID 493056, 2011; actives 0.66% (n = 360,000); Thyrotropin-releasing hormone receptor (Homo sapiens), P34981; enhancement, % at 2 µM; TRHR cells, fluo-8 calcium fluorescence, EC20 TRH enhancement; in the data active means enhancement above about 30%
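Enhancer read-out: after compound pinning and an initial kinetic agonist-mode read, an EC20 of TRH (10 nM final) was injected and fluo-8 calcium signal (Ex 480/Em 530) followed at 1 s/cycle for 100 cycles in TRHR-expressing cells.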
D1 potentiator = Potentiators of Human D1 Dopamine Receptor: qHTS. D(1A) dopamine receptor (Homo sapiens), P21728. HEK293 TREx D1 cells, calcium flux, dopamine EC20 potentiation. potentiation, % at 10 µM. actives 0.036% (n = 360,000); in the data active means potentiation above about 30%
LDHA inh = qHTS assay for inhibitors of human lactate dehydrogenase | AID 1347041, 2019 | purified LDHA, NADH/diaphorase-resazurin fluorescence; active compounds read low | L-lactate dehydrogenase A chain (Homo sapiens), P00338 | activity change, % (values are at about 110 or 230 µM) | actives 0.15% (n = 480,000); in the data active means activity change below about -30%
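Human LDH5 (2 nM) was incubated with 0.06 mM NADH and 0.2 mM pyruvate for 5 min at room temperature in Tris pH 7.4. Remaining NADH was coupled through diaphorase/resazurin, and resorufin fluorescence was read at 0 and 20 min.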
D1 antagonist = Antagonist of Human D 1 Dopamine Receptor: qHTS; HEK293 TREx D1 cells, calcium flux, dopamine EC80; active compounds read low; activity change, negative = inhibition, % at 10 µM; D(1A) dopamine receptor (Homo sapiens), P21728; actives 3.2% (n = 360,000); in the data active means activity change below about -30%
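Antagonism measured as reduced calcium response to an EC80 dopamine addition following 180 s compound pre-read; cells were inducible HEK293 Trex D1 plated overnight at 30 C, read kinetically at 1 cycle/sec.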
A number is an active result; n = inactive; x = no result shown. This is a sample that favours compounds with a hit; in the whole collection about 3.6% have one here. Unless noted, no stated cut-off is given here; in the data, active means activation above about 30%; inactive means the rest.

SMILES	D1 ag	TRHR ag	TRHR PAM	D1 potentiator	LDHA inh	D1 antagonist
CN1CCN(c2ncnc(Cl)c2N)CC1	n	n	n	n	n	n
COc1ccccc1N=Cc1c(O)n(C)c(=O)n(C)c1=O	n	n	n	n	n	-35.4
CNC(=O)C(C)NC(=O)c1cn(Cc2ccccc2)c2ccccc12 (stereo unspecified)	x	x	x	x	n	x
O=C(O)c1cc(I)cc(I)c1I	x	x	x	x	n	x
CC(C(=O)N1CCC2(CC1)OCCO2)C1Sc2ccccc2NC1=O (stereo unspecified)	n	n	35.1	n	n	n
CC1=C(C(=O)c2ccccc2)C2(C(=O)Nc3ccc(Br)cc32)C(C(=O)OCc2ccccc2)=C(N)O1 (stereo unspecified)	x	x	x	x	n	x
COc1ccc(C(=O)C2CCCN(Cc3ccc(F)cc3F)C2)cc1F (stereo unspecified)	n	n	n	n	n	-32
N#Cc1ccc(Cn2cc(C(=O)C3CC3)c3ccccc32)cc1	x	x	x	x	n	x
Cc1ccc(-n2c(O)c(C=NC3CCCC3)c(=O)[nH]c2=O)c(C)c1	n	n	41	n	n	n
COc1ccc(CN2C(=O)NC(=O)/C(=C/c3ccc([N+](=O)[O-])o3)C2=O)cc1	n	n	n	n	x	n
COc1ccc(Cl)cc1N=Cc1c(O)n(C)c(=O)n(C)c1=O	n	n	n	n	n	n
COc1cc2c(cc1OC)CN(c1ccc([N+](=O)[O-])c(C(F)(F)F)c1)CC2	n	n	36.5	n	n	n
Cc1cccc(OCC(=O)N2CCN(Cc3cccnc3)CC2)c1	n	n	n	n	-33.4	n
CCN(CC(=O)Nc1ccc(NC(C)=O)cc1)C(=O)CSC(c1ccccc1)c1ccccc1	44.5	n	n	n	n	n
[O-][n+]1onc2c1CCC1N(O)CCC21O (stereo unspecified)	n	n	n	n	n	-30.0
CC[N+](C)(CC)CCCOC(=O)C(O)(c1ccccc1)C1CCCCC1 (stereo unspecified)	n	n	n	n	-82.5	n
COc1ccc(-c2c(C)oc3cc(OCC(=O)N4CCN(CCO)CC4)ccc3c2=O)cc1	x	x	x	x	n	x
COc1ccc(CN2C(=O)NC(=O)/C(=C\c3cccc(OC)c3OC)C2=O)cc1	n	n	n	n	-31.2	n
CNc1ccc2oc(C[C@H]3O[C@@]4(CC[C@H]3C)O[C@H]([C@H](C)C(=O)c3ccc[nH]3)[C@H](C)C[C@H]4C)nc2c1C(=O)O	419	123	n	n	n	-45
CCN(CC)CCOC(=O)C(O)(c1ccccc1)c1ccccc1	n	n	n	n	n	n
Cc1cc(OC(=O)N(C)C)nc2c1c(C)nn2C	n	n	40.3	n	n	n
CN1CCN(c2ccc(/C=C3\C(=O)NC(=S)N(c4cccc(Br)c4)C3=O)o2)CC1	90	n	n	n	n	n
CCN(CC)c1ccc(CNCCc2ccccc2F)cc1	45.5	n	n	n	n	n
CCn1c(O)c(C=Nc2ccc(S(N)(=O)=O)cc2)c(=O)[nH]c1=S	n	n	n	n	n	n
c1cncc(C2CCCCN2Cc2ccc3c(c2)OCO3)c1 (stereo unspecified)	n	n	n	n	n	-38.3
SMILES	D1 ag	TRHR ag	TRHR PAM	D1 potentiator	LDHA inh	D1 antagonist
Cc1c(O)ccc(C(=O)CN2CC(C)OC(C)C2)c1O (stereo unspecified)	n	n	n	n	n	-40
Cc1oc2cc(OC(=O)N(C)C)ccc2c(=O)c1-c1ccc(Br)cc1	x	x	x	x	n	x
Nc1ccccc1C(=O)OCC(=O)c1ccc2c(c1)OCCO2	n	n	n	n	n	-33.0
CCN(CC)S(=O)(=O)c1ccc(C)c(NCC(=O)Nc2ccc(C#N)c(Cl)c2)c1	n	n	n	n	n	-37.4
Cc1ccc(CNCCc2ccccc2F)cc1	n	n	n	n	n	n
CC(=O)c1c(C)[nH]c(C(=O)C(C)N(C)Cc2cccc(F)c2)c1C (stereo unspecified)	x	x	x	x	n	x
Cc1ccc(Cn2nc(C)c(C=O)c2Cl)cc1	n	n	n	n	n	-36
C=C(C)CSc1nnc(C(N)Cc2c[nH]c3ccccc23)o1 (stereo unspecified)	x	x	x	x	n	x
Cc1ccc(-n2c(/C=C/c3ccco3)nc3ccccc3c2=O)cc1	x	x	x	x	n	x
C/C(=N\N=C(N)N)c1ccccc1	n	n	n	n	n	-38
Cc1ccccc1-c1nn2c(=O)cc(CN3CCN(C(=O)COc4ccccc4Cl)CC3)nc2s1	n	n	n	n	n	-34.8
Nc1ncnc2c1ncn2[C@@H]1O[C@H](COP(=O)(O)CP(=O)(O)O)[C@@H](O)[C@H]1O	x	x	x	x	n	x
Cc1ccc(-n2nc(C)c3c2NC(=O)CSC3c2ccsc2)cc1Cl (stereo unspecified)	x	x	x	x	n	x
CN1CC(C(=O)c2cccc(C(F)(F)F)c2)C(c2ccc(Cl)cc2)C1 (stereo unspecified)	30.8	n	n	n	n	n
Cc1cc(N2CCCC2)ccc1C=C(C#N)C#N	32.4	n	n	n	n	-33.0
COc1ccc(-n2c(-c3ccccc3F)nc3ccccc3c2=O)cc1	x	x	x	x	n	x
CN1CCN(c2nc(N)c(Br)c(Cl)n2)CC1	n	n	n	n	n	-34
NC1CC1c1ccccc1C(F)(F)F (stereo unspecified)	x	x	x	x	n	x
CN1C(=O)/C(=C\c2ccc(N3CCCCC3)o2)C(=O)NC1=S	33	n	n	n	n	n
Cc1ccc(C[n+]2c(-c3ccc(C)cc3)cc(-c3ccc(C)cc3)cc2-c2ccc(C)cc2)cc1	39.5	n	n	n	n	n
CCN(CC)c1ccc(N=Cc2c(O)n(Cc3ccco3)c(=O)[nH]c2=O)cc1	31.0	n	n	n	n	n
Cc1ccc(/C=C2\C(=O)NC(=O)N(CCc3ccc(F)cc3)C2=O)o1	n	n	37	n	n	n
CC(C)N1C(=O)CC2(CC[N+](C)(CCOC(=O)C(O)(c3ccccc3)c3ccccc3)CC2)C1=O (stereo unspecified)	n	n	n	n	-34.3	n
Brc1ccc(-c2ccc(CNC3CN4CCC3CC4)o2)cc1 (stereo unspecified)	x	x	x	x	n	x
COc1ccc(C2SCC(=O)Nc3c2c(C)nn3C)cc1OC (stereo unspecified)	x	x	x	x	n	x
Cc1ccc(/C=C2/C(=O)NC(=O)N(Cc3ccc(F)cc3)C2=O)o1	n	n	n	n	x	n
